CHT PAM – allosterically activates the human high affinity choline transporter; B-score at 10 µM; AID 488977; 0.49% of 310,000 active; CHT-expressing cells, membrane potential dye, choline EC20; active compounds read high; LV-AA mutant CHT in HEK293 cells; Q9GZV3;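 active = initial fluorescence not abnormally high and integrated response B-score, plate-corrected, over 3 SD above library mean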
Target sequence (Q9GZV3 whole entry, looked up): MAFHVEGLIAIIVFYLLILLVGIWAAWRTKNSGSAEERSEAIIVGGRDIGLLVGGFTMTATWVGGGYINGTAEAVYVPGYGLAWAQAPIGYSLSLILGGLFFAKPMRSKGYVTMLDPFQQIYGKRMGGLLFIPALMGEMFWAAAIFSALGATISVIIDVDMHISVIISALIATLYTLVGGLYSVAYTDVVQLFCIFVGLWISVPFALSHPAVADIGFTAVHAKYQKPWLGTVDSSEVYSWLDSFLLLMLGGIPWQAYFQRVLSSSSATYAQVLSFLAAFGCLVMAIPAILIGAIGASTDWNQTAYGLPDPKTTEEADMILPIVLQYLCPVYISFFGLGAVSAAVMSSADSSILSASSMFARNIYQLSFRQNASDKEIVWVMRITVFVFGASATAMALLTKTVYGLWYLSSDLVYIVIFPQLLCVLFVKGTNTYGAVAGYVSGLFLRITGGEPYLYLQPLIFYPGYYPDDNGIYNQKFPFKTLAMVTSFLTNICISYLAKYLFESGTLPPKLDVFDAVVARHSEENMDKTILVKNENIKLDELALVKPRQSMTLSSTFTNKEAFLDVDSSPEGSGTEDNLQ
ANO1 activ – activates or potentiates the mouse TMEM16A chloride channel | Q8BHY3 | HEK293 TMEM16A/YFP-H148Q/I152L, iodide quench fluorescence; active compounds read low | B-score at 10 µM | 0.3% of 340,000 active | AID 623877;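 active = fluorescence-ratio B-score plate-corrected deviation score at least 3 library SD below zero, with starting fluorescence score within 5 deviations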;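 note: channel opened by trigger with iodide after compound preincubation; score built on the fluorescence ratio of max minus min over baseline; more negative score means more quench and so TMEM16A activation or potentiation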
TMEM16A inh – mouse TMEM16A channel inhibition, primary screen | 1.2% of 310,000 active | normalized B-score (activity score, 25-100; higher = stronger inhibition) at 10 µM | Q8BHY3 | HEK293 TMEM16A/YFP iodide influx fluorescence, ionomycin | AID 588511;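 active = ratio plate-corrected score three or more library SD toward inhibition, starting fluorescence score within five deviations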;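 note: score derived from kinetic fluorescence span divided by baseline fluorescence per well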
CHT inh – human CHT choline transport inhibition | Q9GZV3 | CHT-expressing cells, membrane potential dye, choline response; active compounds read low | B-score at 10 µM | 0.86% of 310,000 active;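 active = B-score over 3 SD under the library average, and starting fluorescence ratio not unusually high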;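 note: choline stimulus applied at its EC90 after an EC20 pre-addition; B-score computed on integrated fluorescence ratio after choline addition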
CHT act confirm – human CHT activation, confirmatory screen; shares compounds with CHT PAM; CHT-expressing cells, membrane potential dye fluorescence (FDSS); % of choline EC20–EC90 response window; HEK293 expressing CHT LV-AA mutant; choline added at its EC20; activation, % at 10 µM; 91% of 2,500 active; AID 504833;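 active = primary screen active, with duplicate mean activation above negative control mean plus 3 SD, cut at about 11% in these data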
HEK293 MP dye – activity in parental HEK293 cells lacking CHT. ratio readout change at 10 µM, hits read low. membrane potential dye fluorescence (FDSS); measured after EC20 choline addition. 62% of 2,500 active. shares compounds with CHT PAM. AID 623908;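 active = duplicate-averaged ratio beyond 3 SD from buffer wells, up or down, though filed actives are nearly all decreases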
Of the large screens only hits and unclear results are named; the others gave an inactive call (follow-up assays come after a bar, where shown). Rows were chosen to be rich in hits. Some 2.4% of all compounds tested hit in one or more screens of this group.

COc1cccc(-c2nc(NC(C)C)c3ccccc3n2)c1O	none
Cc1ccc(-c2csc(SCC(=O)c3c(N)n(C4CC4)c(=O)[nH]c3=O)n2)cc1	none (no result: CHT PAM, TMEM16A inh, CHT inh)
O=C(NCc1ccco1)/C(=C/C=C/c1ccccc1)NC(=O)c1ccco1	none
O=C(Nc1ccc(S(=O)(=O)Nc2ccccc2)cc1)C1COc2ccccc2O1 (stereo unspecified)	none
Cc1cc(C)c2cc3c(ccn3C3OC[C@H](O)[C@H](O)[C@H]3O)cc2n1 (stereo partly specified)	none | CHT act confirm 62 | HEK293 MP dye -46
Cc1ccc(C2=NN(CC(=O)NCCC(C)C)C(=O)CC2)cc1	none
Cc1cc(N2CCN(S(=O)(=O)c3ccccc3)CC2)c2ccccc2n1	CHT PAM 10.1 | CHT act confirm 53.3 | HEK293 MP dye -72.7
O=C1CSc2ccc(C(=O)Nc3cccc(S(=O)(=O)Nc4ccc(Br)cc4)c3)cc2N1	none
COC(=O)[C@@H]1[C@@H](C)N(Cc2ccccc2)C(=O)N[C@H]1c1cccc(C(F)(F)F)c1	CHT PAM 9.4 | CHT act confirm inactive | HEK293 MP dye inactive
CCC(=O)N(CCC(c1ccco1)C(C)C)Cc1ccccc1 (stereo unspecified)	none
CC(=O)c1ccc(-n2cc(-c3ccc(C(C)(C)C)cc3)[n+]3c2SCCC3)cc1	CHT PAM 7.01 | CHT act confirm 24.5 | HEK293 MP dye -44.6
CC(NC(=O)COC(=O)Cc1ccsc1)c1ccccc1 (stereo unspecified)	CHT PAM 6.38 | CHT act confirm inactive | HEK293 MP dye inactive
CCC(C)(C)n1nnnc1C(c1cccnc1)N1CCN(c2cccc(C(F)(F)F)c2)CC1 (stereo unspecified)	none | CHT act confirm 12 | HEK293 MP dye inactive
Nc1ccccc1NC(=O)NC(=O)c1ccccc1	none
COC(=O)c1ccc(CSc2cc(C)c3ccccc3n2)o1	none
CC(OC(=O)c1ccc(Cl)c(S(=O)(=O)N2CCCC2)c1)C(=O)NC1CCCCC1C (stereo unspecified)	none (no result: ANO1 activ)
COc1ccc(-n2nc3c(N4CCC(C(=O)N5CCC(C)CC5)CC4)nnc(C)c3c2C)cc1	none
Cc1cc(N2CCN(C(=O)c3ccco3)CC2)c2ccccc2n1	CHT PAM 6.86 | CHT act confirm 39.3 | HEK293 MP dye -53.5
CN(C)CCNC(=O)c1onc(CSc2ccc(F)cc2)c1C(=O)NCCN(C)C	CHT PAM 6.7 | CHT act confirm 17.5 | HEK293 MP dye -20.5
O=C(Nc1ccc2ccccc2c1)c1cnccn1	none
COc1ccc(C(=O)C[n+]2ccc3ccccc3c2C)cc1	none | CHT act confirm 47.9 | HEK293 MP dye -31.8
CCc1ccc(OCC(=O)N/N=C/c2cc([N+](=O)[O-])ccc2N2CCOCC2)cc1	none | CHT act confirm 23 | HEK293 MP dye inactive
Cc1ccc(NC(=O)C(=O)Nc2ccc(C)cn2)nc1	none
CCn1c(=N)n(CC(=O)c2ccc(Cl)c(Cl)c2)c2ccccc21	none
CN1CCCC1CCNc1ccc2c(=O)c3ccccc3oc2c1 (stereo unspecified)	CHT PAM 6.44 | CHT act confirm 53.1 | HEK293 MP dye -21.9
O=C(O)c1ccccc1C(=O)c1ccc(Cl)cc1	none
CC(C)CCn1c(=O)c2ccccc2n2c(CN3CCOCC3)nnc12	none
CCOC(=O)/C(C(=Nc1ccccc1)Nc1ccccc1)=C(\C)O	none
Cn1c(N=Nc2ccccc2)nc2ccccc21	CHT PAM 6.4 | CHT act confirm 29 | HEK293 MP dye -53
CCOC(=O)NC(Nc1sc2c(c1C(=O)OC)CCN(C)C2)(C(F)(F)F)C(F)(F)F	CHT PAM 7.59 | CHT act confirm inactive | HEK293 MP dye -49.7
CC(=O)Nc1ccc2nc(SCC(=O)Nc3ccc(N4CCOCC4)c(Cl)c3)sc2c1	none
CCCC1=[N+](CC(=O)c2ccccc2)CCn2c(C)ccc21	CHT PAM 8.1 | CHT act confirm 40 | HEK293 MP dye inactive
Cc1ccc(CNc2ncc(-c3ccc4c(c3)OCO4)n2C)cc1	CHT PAM 6.6 | CHT act confirm 25 | HEK293 MP dye -31
CCN(CC)S(=O)(=O)c1ccc(=O)[nH]c1	none

Screening results (PubChem)
